The results in this text go back to the supplement of paper PMC10849652.

Targets with a hit are over-represented here; the source holds about 7,900 in all. About 0.6% of all pairs of compound and target were hits.

Chain of UniProt Q13131 (Q13131 whole entry, looked up): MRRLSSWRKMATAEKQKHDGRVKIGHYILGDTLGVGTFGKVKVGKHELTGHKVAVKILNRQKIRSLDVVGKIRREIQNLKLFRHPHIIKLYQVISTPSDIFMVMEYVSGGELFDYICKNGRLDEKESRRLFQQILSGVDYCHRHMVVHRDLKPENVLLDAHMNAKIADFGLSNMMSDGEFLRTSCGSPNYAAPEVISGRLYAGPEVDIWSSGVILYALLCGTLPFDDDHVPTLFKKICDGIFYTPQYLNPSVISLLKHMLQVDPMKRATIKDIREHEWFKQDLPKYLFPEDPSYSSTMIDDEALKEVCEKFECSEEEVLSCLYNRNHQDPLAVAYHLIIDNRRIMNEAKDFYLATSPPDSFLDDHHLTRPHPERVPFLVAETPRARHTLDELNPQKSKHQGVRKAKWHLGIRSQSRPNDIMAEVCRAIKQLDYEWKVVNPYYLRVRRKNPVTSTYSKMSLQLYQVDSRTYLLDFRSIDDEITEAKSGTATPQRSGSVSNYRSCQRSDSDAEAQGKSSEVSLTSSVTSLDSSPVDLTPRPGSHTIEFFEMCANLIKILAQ
Chain of UniProt P43686 (P43686 whole entry, looked up): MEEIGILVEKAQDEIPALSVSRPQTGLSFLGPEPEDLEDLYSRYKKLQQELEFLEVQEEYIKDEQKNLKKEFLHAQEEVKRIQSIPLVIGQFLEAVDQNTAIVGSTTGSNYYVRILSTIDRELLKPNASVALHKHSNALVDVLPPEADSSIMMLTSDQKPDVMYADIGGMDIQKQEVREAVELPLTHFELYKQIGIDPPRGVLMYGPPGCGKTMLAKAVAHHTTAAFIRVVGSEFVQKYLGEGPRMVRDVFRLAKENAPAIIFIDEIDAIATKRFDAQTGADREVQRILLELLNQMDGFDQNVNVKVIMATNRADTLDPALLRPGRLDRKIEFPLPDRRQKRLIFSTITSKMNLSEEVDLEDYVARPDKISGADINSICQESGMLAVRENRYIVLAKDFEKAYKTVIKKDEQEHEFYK
Chain of UniProt Q9NW08 (Q9NW08 whole entry, looked up): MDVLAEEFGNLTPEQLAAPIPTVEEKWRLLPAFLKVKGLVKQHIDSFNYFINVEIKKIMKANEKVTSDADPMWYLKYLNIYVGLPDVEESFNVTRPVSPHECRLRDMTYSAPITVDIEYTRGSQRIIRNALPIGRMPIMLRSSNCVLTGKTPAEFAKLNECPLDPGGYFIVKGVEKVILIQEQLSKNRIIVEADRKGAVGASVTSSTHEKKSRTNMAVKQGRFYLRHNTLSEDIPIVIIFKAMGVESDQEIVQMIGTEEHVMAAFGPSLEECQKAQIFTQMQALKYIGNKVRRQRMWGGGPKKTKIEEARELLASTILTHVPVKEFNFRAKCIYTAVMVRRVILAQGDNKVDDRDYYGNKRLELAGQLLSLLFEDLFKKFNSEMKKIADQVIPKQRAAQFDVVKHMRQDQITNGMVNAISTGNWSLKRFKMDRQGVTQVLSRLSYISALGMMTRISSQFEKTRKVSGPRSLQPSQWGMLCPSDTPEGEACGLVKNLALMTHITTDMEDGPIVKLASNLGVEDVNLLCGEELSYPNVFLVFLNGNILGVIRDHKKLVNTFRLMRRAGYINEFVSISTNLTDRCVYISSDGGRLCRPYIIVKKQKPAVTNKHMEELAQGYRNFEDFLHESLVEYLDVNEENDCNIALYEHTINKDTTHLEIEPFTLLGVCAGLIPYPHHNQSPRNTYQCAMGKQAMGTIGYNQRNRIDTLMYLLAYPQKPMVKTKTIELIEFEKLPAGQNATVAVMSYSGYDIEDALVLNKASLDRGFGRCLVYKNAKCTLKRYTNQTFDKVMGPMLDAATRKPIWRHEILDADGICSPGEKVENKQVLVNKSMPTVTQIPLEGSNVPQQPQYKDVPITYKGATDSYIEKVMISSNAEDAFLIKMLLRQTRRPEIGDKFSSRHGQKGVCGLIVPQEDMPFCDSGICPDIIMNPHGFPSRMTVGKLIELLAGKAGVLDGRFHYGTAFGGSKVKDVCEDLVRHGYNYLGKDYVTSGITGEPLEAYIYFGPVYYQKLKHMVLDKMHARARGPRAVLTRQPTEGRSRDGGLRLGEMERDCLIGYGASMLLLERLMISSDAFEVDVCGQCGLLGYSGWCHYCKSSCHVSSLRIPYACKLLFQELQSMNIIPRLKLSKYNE
Chain of UniProt Q6P4A8 (Q6P4A8 whole entry, looked up): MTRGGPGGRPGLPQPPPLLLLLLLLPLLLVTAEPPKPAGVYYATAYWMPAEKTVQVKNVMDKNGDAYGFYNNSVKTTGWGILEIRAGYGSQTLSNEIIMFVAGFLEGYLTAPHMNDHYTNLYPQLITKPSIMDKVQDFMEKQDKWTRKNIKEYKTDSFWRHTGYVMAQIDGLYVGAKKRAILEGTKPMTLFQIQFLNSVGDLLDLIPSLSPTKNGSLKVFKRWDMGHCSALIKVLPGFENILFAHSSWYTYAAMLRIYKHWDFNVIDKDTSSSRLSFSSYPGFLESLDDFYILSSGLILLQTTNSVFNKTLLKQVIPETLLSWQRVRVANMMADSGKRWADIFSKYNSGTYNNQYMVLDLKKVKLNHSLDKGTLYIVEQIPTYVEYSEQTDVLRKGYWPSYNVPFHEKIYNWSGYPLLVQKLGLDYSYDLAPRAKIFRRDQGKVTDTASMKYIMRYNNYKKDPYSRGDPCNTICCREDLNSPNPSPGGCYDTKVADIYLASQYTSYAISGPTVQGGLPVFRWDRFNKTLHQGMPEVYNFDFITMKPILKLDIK
Chain of UniProt P27986 (P27986 whole entry, looked up): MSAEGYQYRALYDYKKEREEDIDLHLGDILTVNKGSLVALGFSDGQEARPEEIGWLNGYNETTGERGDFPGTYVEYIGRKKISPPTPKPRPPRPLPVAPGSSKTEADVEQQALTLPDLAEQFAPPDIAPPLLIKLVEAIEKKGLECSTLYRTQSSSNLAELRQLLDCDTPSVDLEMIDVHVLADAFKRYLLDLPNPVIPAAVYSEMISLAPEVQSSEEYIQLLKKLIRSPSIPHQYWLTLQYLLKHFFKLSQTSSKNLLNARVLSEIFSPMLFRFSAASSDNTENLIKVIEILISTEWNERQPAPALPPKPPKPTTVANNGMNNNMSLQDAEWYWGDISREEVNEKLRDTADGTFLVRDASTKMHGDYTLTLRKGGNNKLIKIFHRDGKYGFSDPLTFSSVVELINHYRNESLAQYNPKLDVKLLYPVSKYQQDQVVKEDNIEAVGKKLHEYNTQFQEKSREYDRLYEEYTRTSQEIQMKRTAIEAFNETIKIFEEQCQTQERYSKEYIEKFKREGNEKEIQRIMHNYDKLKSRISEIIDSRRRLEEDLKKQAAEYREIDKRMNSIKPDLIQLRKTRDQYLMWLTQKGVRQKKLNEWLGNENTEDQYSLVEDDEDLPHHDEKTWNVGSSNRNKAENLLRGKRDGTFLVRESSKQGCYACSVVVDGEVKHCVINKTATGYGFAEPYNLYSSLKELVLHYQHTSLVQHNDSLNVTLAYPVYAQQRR
Chain of UniProt Q8N4L2 (Q8N4L2 whole entry, looked up): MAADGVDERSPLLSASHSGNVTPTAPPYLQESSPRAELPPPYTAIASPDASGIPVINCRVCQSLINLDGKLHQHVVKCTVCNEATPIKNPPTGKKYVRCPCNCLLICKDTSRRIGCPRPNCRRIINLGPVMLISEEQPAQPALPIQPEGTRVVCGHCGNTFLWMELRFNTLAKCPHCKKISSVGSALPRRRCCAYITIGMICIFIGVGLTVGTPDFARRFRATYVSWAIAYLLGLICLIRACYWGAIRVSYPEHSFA
Chain of UniProt Q6L8Q7 (Q6L8Q7 whole entry, looked up): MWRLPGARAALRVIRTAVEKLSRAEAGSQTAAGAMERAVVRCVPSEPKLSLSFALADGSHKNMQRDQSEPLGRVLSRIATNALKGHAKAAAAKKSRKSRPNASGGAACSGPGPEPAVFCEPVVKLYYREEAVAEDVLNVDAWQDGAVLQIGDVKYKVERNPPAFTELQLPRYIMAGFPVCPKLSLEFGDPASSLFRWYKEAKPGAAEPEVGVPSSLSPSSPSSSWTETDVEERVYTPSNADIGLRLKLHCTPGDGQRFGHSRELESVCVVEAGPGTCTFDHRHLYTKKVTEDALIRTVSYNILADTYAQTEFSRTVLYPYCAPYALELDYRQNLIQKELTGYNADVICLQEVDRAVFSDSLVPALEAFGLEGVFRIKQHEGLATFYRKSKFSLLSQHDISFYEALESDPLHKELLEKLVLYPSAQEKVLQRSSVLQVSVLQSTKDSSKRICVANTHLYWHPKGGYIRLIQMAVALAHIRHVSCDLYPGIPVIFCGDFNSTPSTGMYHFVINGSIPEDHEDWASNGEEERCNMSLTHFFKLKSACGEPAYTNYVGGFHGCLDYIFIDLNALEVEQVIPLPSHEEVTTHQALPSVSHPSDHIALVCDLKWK
Chain of UniProt Q9H814 (Q9H814 whole entry, looked up): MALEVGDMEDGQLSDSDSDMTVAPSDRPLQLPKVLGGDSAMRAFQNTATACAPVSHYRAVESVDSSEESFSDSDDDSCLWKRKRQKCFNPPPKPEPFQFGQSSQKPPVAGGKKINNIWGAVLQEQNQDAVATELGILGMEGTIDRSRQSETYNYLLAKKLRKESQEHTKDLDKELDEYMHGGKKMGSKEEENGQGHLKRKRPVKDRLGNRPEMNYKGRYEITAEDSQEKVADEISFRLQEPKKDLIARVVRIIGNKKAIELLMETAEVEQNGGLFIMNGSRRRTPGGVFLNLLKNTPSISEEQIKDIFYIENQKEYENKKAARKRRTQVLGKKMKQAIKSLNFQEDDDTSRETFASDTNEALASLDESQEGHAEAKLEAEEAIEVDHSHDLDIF
Chain of UniProt Q9Y478 (Q9Y478 whole entry, looked up): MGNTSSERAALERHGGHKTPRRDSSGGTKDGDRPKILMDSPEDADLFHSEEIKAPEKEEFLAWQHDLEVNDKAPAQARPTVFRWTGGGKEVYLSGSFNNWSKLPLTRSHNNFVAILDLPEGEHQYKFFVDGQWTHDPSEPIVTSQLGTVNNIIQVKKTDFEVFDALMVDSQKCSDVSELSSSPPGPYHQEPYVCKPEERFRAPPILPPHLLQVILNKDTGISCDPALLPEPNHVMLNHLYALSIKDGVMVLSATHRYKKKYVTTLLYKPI

Compound in this assay: CCN(CCCOc1ccc2c(Nc3cc(CC(=O)Nc4cccc(F)c4)[nH]n3)ncnc2c1)CCOP(=O)(O)O [barasertib]
In words: log2 fold change, soluble protein after heating vs DMSO (PISA); higher = thermal stabilisation; K562 cells, 10 uM, 30 min; active = over 0.2 and 3.5 SD of the protein, either way, in both replicates (recomputed). In a few lines:
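Quantification of soluble protein used TMTpro 16plex LC-MS/MS, with channel sums equalised. Samples were the supernatant after 21,000xg for 90 min of pooled aliquots from K562 cells (2×10^6 cells/mL) treated with 10 μM compound for 30 min, heated for 3 min over 48°C-58°C, and extracted in PBS with 0.5% NP-40 at 4°C. Values, from duplicates, describe thermal stability against control samples on a log2 fold-change scale.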
With POLR3B (UniProt Q9NW08), the log2 fold change was 0.114 (inactive).
PHKG2 (UniProt P15735): the log2 fold change was -0.079 (inactive).
Next, POLR2D (UniProt O15514): -0.031 (inactive).
Next, PRKAB1 (UniProt Q9Y478): 0.026 (inactive); PRKAA1 isoform 2 (UniProt Q13131): 0.016 (inactive).
PSMC4 (UniProt P43686): the log2 fold change is -0.042 (inactive).
For PRKAR1A (UniProt P10644), the log2 fold change was -0.01 (inactive).
Next, PIK3R1 (UniProt P27986): 0.038 (inactive); PHAX (UniProt Q9H814): -0.008 (inactive).
As to PIP4P2 (UniProt Q8N4L2), the log2 fold change was 0 (inactive).
Next, PLBD1 (UniProt Q6P4A8): 0.027 (inactive); PSMC1 (UniProt P62191): -0.073 (inactive); PDE12 (UniProt Q6L8Q7): 0.014 (inactive).
For PARN (UniProt O95453), the log2 fold change is 0.057 (inactive).
